Bioassay records from PubChem BioAssay.
Rows were chosen to be rich in hits. Some 12% of all compounds tested hit in one or more screens of this group.
PI5P4K alpha inh: inhibitors of human PI5P4K alpha. max response, %. 1.2% of 330,000 active. P48426. PI5P4Kalpha enzyme, ADP-Glo luminescence, 60 min; active compounds read low; active means max response of -50% or lower; inconclusive means between -30% and -50%; inactive means -30% or higher; further: value at the top dose of about 77 µM
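Single end-point luminescence (ADP-Glo) quantified ADP from PI5P4Kalpha turnover; ATP 5 microM final, 1 h at RT, 0.1% CHAPS and 0.28 mM EGTA in HEPES pH 7.4.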
JMJD2A Tudor inh: JMJD2A Tudor domain (human) inhibition | O75164 | AlphaScreen JMJD2A-Tudor / H3K4me3 peptide binding | Potency, µM (series often up to 114 µM), usual class: inhibitors | 4.4% of 390,000 active; further: nearly all actives have a fitted effect of over 50% in size
PLK1 PBD inh: blocks phosphopeptide binding to human PLK1 polo-box domain | P53350 | Plk1 PBD binding of FITC phosphopeptide, fluorescence polarization | Potency, µM, actives largely listed as inhibitors | 2.8% of 360,000 active | AID 720504; further: series mostly up to about 57 µM; nearly all actives have a fitted effect of over 65% in size
Target sequence (P53350 whole entry, looked up, the tested form may be a part): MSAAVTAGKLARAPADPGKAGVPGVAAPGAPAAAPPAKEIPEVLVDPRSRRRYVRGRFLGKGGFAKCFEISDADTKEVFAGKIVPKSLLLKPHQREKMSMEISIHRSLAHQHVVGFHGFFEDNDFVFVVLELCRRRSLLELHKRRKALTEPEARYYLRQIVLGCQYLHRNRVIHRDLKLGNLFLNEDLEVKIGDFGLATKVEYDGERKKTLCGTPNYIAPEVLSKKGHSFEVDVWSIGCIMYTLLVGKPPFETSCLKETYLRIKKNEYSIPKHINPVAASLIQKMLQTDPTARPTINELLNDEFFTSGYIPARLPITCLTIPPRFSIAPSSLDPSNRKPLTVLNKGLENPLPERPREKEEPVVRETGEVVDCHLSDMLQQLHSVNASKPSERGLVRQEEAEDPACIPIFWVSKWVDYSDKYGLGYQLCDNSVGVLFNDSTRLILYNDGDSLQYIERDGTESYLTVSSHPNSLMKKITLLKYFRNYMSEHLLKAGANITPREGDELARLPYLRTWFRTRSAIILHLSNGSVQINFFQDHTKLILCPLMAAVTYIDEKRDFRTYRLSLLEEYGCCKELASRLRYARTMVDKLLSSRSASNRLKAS
BAZ2B inh: inhibitors of human BAZ2B bromodomain. Potency, µM (titrated, usually from 114 µM), hits mostly inhibitors. AID 504333. 4.4% of 360,000 active. AlphaScreen BAZ2B-H3K14Ac peptide displacement; further: nearly all actives have a fitted effect of over 60% in size
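Compounds, titrated to a top concentration of 110 uM, were incubated 30 min at room temperature with preformed BAZ2B/acetyl-K14 H3 peptide complex (50 nM each). Proximity signal was measured by AlphaScreen after 20 min with beads.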
HP1b binding inh: HP1-beta chromodomain-methylated histone interaction inhibition; P83916; AlphaScreen HP1-beta / biotin-H3K9me3 peptide binding; Potency, µM (doses to about 114 µM), hits mostly inhibitors; 0.56% of 390,000 active; AID 540317; further: nearly all actives have a fitted effect of over 70% in size
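HP1-beta protein (50 nM final) preincubated 30 min at room temperature with biotinylated H3(1-18)K9me3 peptide (50 nM) in PBS pH 7.4, 0.01% Tween-20, then compound added for 30 min. AlphaScreen streptavidin donor/nickel chelate acceptor beads (10 ug/mL final), 30 min dark, luminescence read.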
G9a inh: inhibitors of human histone lysine methyltransferase G9a; Q96KQ7; G9a H3K9 monomethylation, AlphaScreen, 2 h; Potency, µM (highest dose often 102 µM), actives largely listed as inhibitors; 8.8% of 350,000 active; further: nearly all actives have a fitted effect of over 75% in size
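G9a (20 nM) preincubated 15 min RT with compounds, then 500 nM biotinylated H3K9 peptide and 20 uM SAM added; 2 h RT reaction. Monomethyl-H3K9 product detected by AlphaScreen with anti-H3K9me1 antibody, streptavidin donor and anti-rabbit IgG acceptor beads.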
A number is an active result; – = inactive; ? = inconclusive; · = no result given; ! = a repeat was not active; [ ] = dose if it differs, or a comment. Unless noted, the call rests on the fitted dose curve; in most records, active means well fitted curve in the direction sought with a large enough effect; inconclusive means small, poorly fitted or top-dose-only effect, or another doubt; inactive means no such curve, though single readings can be large; an effect the other way counts as inactive or inconclusive.

SMILES	PI5P4K alpha inh	JMJD2A Tudor inh	PLK1 PBD inh	BAZ2B inh	HP1b binding inh	G9a inh
S=c1[nH]nc(-c2ccccn2)n1/N=C/c1ccc(Br)s1	–	7.9µM	?	13µM	–	1.3µM
CC1CCN(S(=O)(=O)c2cc(C(=O)N3CCN(c4cccc(Cl)c4)CC3)n(C)c2)CC1	·	–	·	–	–	–
CCOC(=O)N1CCC(NCCNC(=O)c2ccccc2)CC1	–	2.24µM!	–	44.7µM!	–	–[0.501 µM]
O=C(Nc1cccc(C(F)(F)F)c1)c1cccc(NS(=O)(=O)c2ccc(Br)c(C(=O)O)c2)c1	–	–	–	–	–	?
COc1ccc(S(=O)(=O)c2c(O)c3ccc(C(=O)Nc4ccc(F)cc4)cc3[nH]c2=O)cc1	?	50µM	30µM	–	–	–
O=C(O)c1ccc(COc2ccc(/C=N/NC(=O)c3cccs3)cc2)cc1	·	–	?	–	–	10µM
COC(=O)CCNC(=O)N1CCN(c2nnc(C)c3c(C)n(-c4ccccc4)nc23)CC1	·	–	·	–	–	–
CCC1COCCS(=O)(=O)N1Cc1ccc(F)cc1 (stereo not drawn)	–	–	–	–	–	–
COC(=O)c1sc(-c2ccc(Cl)cc2)cc1NC(=O)CSCC(=O)O	-53.3	–	–	–	–	–
CCCCn1c(N)c(N(CCOC)C(=O)CSCc2ccc(C)cc2)c(=O)[nH]c1=O	–	–	–	–	–	45µM
CCn1cc2nc(SCc3cccc(C(F)(F)F)c3)n(Cc3ccc(Cl)cc3)c(=O)c2n1	·	–	·	–	–	–
COCC(=O)N1CCC2(CC1)CCN(c1ccccc1)CC2	·	·	·	·	·	–[12.7 µM]
COc1ccc(C2CCc3cc(OC)c(OC)cc3C2NC=O)cc1OC (stereo not drawn)	–	·	–	·	·	·
O=C(N/N=C/C=C/c1ccco1)c1cccc([N+](=O)[O-])c1	–	–	–	–	–	?
Cn1c(=O)c2c(nc(CN3CCc4ccccc4C3)n2Cc2cccc(Cl)c2)n(C)c1=O	–	–	–	–	–	8.91µM
Cc1ccc(NC(=O)CN(C)Cc2cccs2)cc1Cl	–	–	–	–	–	–
CCN1CCc2c(sc(NC(=O)c3ccc(C(=O)c4ccccc4)cc3)c2C(N)=O)C1	–	?	–	40µM	–	71µM
Cc1ccc(-c2cc(C(=O)N3CCN(c4ncccn4)CC3)c3cc(Br)ccc3n2)o1	-73	35µM	6.7µM	?	?	?
Oc1cccc(O)c1	·	·	·	·	·	–[2.33 µM]
CN1CCN(C(=O)c2ccc3c(c2)N(Cc2cccc(Cl)c2)C(=O)c2ccccc2S3(=O)=O)CC1	–	–	27µM	–	–	–
O=C(NCCc1ccc(F)cc1)C1CCC(=O)N(CC2CCCCC2)C1 (stereo not drawn)	–	·	–	·	·	·
Cc1ccc(N2CCN(CC(O)COc3cccc4ccccc34)CC2)cc1 (stereo not drawn)	–	45µM	–	35µM	?	40µM
O=C(CCC(=O)N/N=C/c1cc(Cl)cc(Cl)c1O)NCc1ccccc1	–	28µM	9.5µM	–	–	·
CO[C@H]1CN(C)C(=O)c2cc(NC(=O)C3CCCC3)ccc2OC[C@@H](C)NC[C@H]1C	–	·	–	·	·	·
Cc1cccc(C(=O)N2CCC(C)(C(=O)NS(=O)(=O)C3CC3)C2)c1C (stereo not drawn)	–	·	–	·	·	·
SMILES	PI5P4K alpha inh	JMJD2A Tudor inh	PLK1 PBD inh	BAZ2B inh	HP1b binding inh	G9a inh
CN1CCN(c2ccc(NC(=O)c3ccc4c(c3)OCCO4)cc2)CC1	–	–	–	–	–	45µM
CCCCc1nn2c(=O)cc(COC(=O)c3cccc(NC(=O)CCc4ccccc4)c3)nc2s1	·	–	·	–	–	–[12.7 µM]
CCS(=O)(=O)c1ccc2c(c1)N(S(=O)(=O)c1ccc(C)cc1)CC(C(=O)O)O2 (stereo not drawn)	–	–	–	89.1µM	–	?
Cc1ccc(C(C)NC(=O)/C(C#N)=C\c2c(C)[nH]c3ccccc23)cc1 (stereo not drawn)	·	?	24µM	–	–	–
CC(NCC(O)COCCC12CC3CC(CC(C3)C1)C2)c1ccccc1 (stereo not drawn)	–	?	30µM	–	–	·
O=C(CCc1n[nH]c(=O)[nH]c1=O)N1CCCCC1	–	–	–	–	–	–
CNC(=S)N(CCc1c(C)[nH]c2ccccc12)Cc1ccco1	–	?	–	?	?	50µM
CCOc1ccccc1Nc1sc(C(=O)c2ccccc2)c(N)c1C(=O)NCCc1ccccc1	·	–	·	–	–	?
CC(=O)NCCc1nc2ccccc2n1CCOc1ccccc1	–	–[11.4 µM]	23.8µM	–	–	–
CC(C)CC(=O)Nc1ccc(C(=O)CN2CCN(c3ccc(O)cc3)CC2)cc1	–	?	–	50µM	–	5µM
CCN1CCN(S(=O)(=O)c2ccc(Cl)c(C(=O)Nc3cc(Cl)ccc3N3CCOCC3)c2)CC1	–	?	–	?	–	?
Cc1c(C)c2cc(Cl)c(O)c(CN(C)C)c2oc1=O	·	17.8µM	–	–	–	–[12.7 µM]
CC(=O)N1CCc2c(sc3c2c(=O)n(-c2cc(Cl)ccc2C)c(=O)n3C)C1	·	–	·	–	–	–
CCC(C)[C@H](NC(=O)c1cc2cc(Cl)ccc2n1C)C(=O)N1CCC[C@H]1C(=O)O (stereo partly drawn)	–	–	–	–	–	?
COCC(C)n1c(C)cc(C(=O)COC(=O)c2nc3nc(C)cc(C)n3n2)c1C (stereo not drawn)	–	–	–	–	–	56µM
CN(C)c1cccc(C(=O)Nc2ccc3nc4n(c(=O)c3c2)CCCCC4)c1	–	?	–	?	–	44.7µM
Cc1nnc(N/N=C/c2ccccc2F)n1N	–	–	–	–	–	–
CCc1ccc(N2CCN(CCNC(=O)Nc3ccc(OC)cc3)CC2)cc1	–	–	–	–	–	–[0.501 µM]
O=S(=O)(c1cccc(-c2csc(-c3ccccc3)n2)c1)N1CCOCC1	–	–	–	–	–	–
C/C(CC(=O)Nc1ccc(N(C)C)cc1)=N\NC(=O)c1ccncc1	–	–	–	–	–	35µM
CC(=O)OCCNc1cc(Sc2nc3ccccc3[nH]2)c2nonc2c1[N+](=O)[O-]	–	56µM	2.7µM	?	?	4µM
CCOc1cc2[nH]c(=S)n(CCN3CCC(C)CC3)c(=O)c2cc1OCC	–	–	–	–	–	–[0.501 µM]
CCOC(=O)c1cnc2c(Cl)cc(Cl)cc2c1NCCCN1CCOCC1	–	–	13.4µM	?	–	–[0.501 µM]
C=CCn1cc(C(C)=O)c(=O)[nH]c1=O	–	–	–	–	–	–
